# High-throughput results (PubChem BioAssay)
# Shown are actives, neighbours in structure and some others; about 5.7% of the full set was active somewhere.
# ClpP mod: qHTS Assay for Activators of ClpP; purified B. subtilis ClpP, FRET peptide cleavage, 20 min; ATP-dependent Clp protease proteolytic subunit (Bacillus subtilis (strain 168)), P80244; AID 651965, 2013; 1.9% of 340,000 active; Potency, µM (doses to about 57.5 µM), for the others: at the top dose activity change, negative = active; active = well fitted falling curve with a large enough effect; inconclusive = small, poorly fitted or top-dose-only effect; inactive = no such curve, though single readings can be large or run the other way; note: potency is the fitted concentration of half-maximal effect; the source files actives as falling curves though it sought activators and does not explain the sign; nearly all actives have a fitted effect of over 65% in size
#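 Purified B. subtilis ClpP, 10 microg/mL final in Tris/HCl pH8 with KCl, BSA, glycerol and Tween-20, cleaved an Abz/nitrotyrosine-quenched decapeptide. Fluorescence (ex 320, em 430) was read at 0 and 20 min at room temperature. Delta was normalized to 5.8 microM ADEP and DMSO/no-enzyme controls.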
# GLP1R cytotox: qHTS of GLP-1 Receptor Inverse Agonists: Cytotox Screen; 0.13% of 410,000 active; Potency, µM (highest dose often 38.3 µM), inactives show at the highest dose activity change, negative = inhibition, most hits filed as inhibitors; HEK293 cAMP-luciferase reporter cells, luminescence, 24 h;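 note: loss of luciferase light is scored as toxicity; potency is the fitted concentration of half-maximal effect; % is set by controls: 0 for no effect and ±100 for the full control effect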
#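 Cells in DMEM/10% Nu serum/1% pen-strep, 1536-well format. Pre-incubated 12 h, dosed with 23 nL compound, incubated a further 24 h. Luciferase detection, 12 min at room temp, luminescence.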
# GLP1R ag: qHTS of GLP-1 Receptor Agonists | Glucagon-like peptide 1 receptor (Homo sapiens), P43220 | HEK293 GLP-1R CRE-luciferase, luminescence, 4-6 h; cells express a hypersensitive GLP-1R form | Potency, µM (titrated, usually from 45.6 µM), for inactives: at the highest dose activation, actives largely listed as activators | 0.007% of 380,000 active; note: potency is the fitted concentration of half-maximal effect; % of control where 0% means no effect
# D3 antag: qHTS of D3 Dopamine Receptor Antagonist: qHTS; D(3) dopamine receptor (Homo sapiens), P35462; max response, negative = inhibition, %; 2.5% of 360,000 active; AID 652054, 2013; D3R cells, DiscoveRx beta-arrestin luminescence, antagonist mode; active compounds read low; in the data active = max response below about -50%; inconclusive = no clear call, values can overlap the other calls; note: % is set by controls: 0 for no effect and ±100 for the full control effect
# Target sequence (P35462 whole entry, looked up): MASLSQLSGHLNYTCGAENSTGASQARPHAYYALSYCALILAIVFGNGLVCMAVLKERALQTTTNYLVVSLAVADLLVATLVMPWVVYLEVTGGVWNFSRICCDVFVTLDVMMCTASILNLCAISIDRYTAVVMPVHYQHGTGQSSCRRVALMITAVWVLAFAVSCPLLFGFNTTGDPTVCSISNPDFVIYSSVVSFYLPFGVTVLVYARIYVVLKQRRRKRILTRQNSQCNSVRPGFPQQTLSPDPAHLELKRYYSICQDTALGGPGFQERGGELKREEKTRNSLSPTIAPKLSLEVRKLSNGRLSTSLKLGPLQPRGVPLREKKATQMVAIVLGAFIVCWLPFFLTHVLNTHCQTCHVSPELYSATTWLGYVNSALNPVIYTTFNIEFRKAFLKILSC
#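 Cells expressing the human receptor were seeded at 1500 cells/well, incubated overnight at 37 degrees C in 5% CO2, then exposed to library compounds with dopamine controls for 90 minutes at 37 degrees C before luminescent detection.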
# GLP-1R inv ag: qHTS of GLP-1 Receptor Inverse Agonists (Inhibition Mode). Glucagon-like peptide 1 receptor (Homo sapiens), P43220. HEK293 GLP-1R CRE-luciferase, luminescence, 24 h; GLP-1R form is constitutively active. Potency, µM (doses to about 38.3 µM), without a hit: at the highest dose activity change, negative = inhibition, actives largely listed as inhibitors. 1.6% of 410,000 active; note: potency is the fitted concentration of half-maximal effect; % is set by controls: 0 for no effect and ±100 for the full control effect; nearly all actives have a fitted effect of over 55% in size
#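 Inverse agonism was detected as reduced cAMP-driven luciferase luminescence after 24 h compound treatment. The cells were HEK293 clones expressing constitutively active human GLP-1R with the reporter. Reporter-only and GPR119 cell lines served as counterscreen controls.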
# DRD3 agonist: qHTS of D3 Dopamine Receptor Agonist: qHTS | D3R DiscoveRx beta-arrestin cells, luminescence, 90 min | max activation, % | 0.58% of 410,000 active | D(3) dopamine receptor (Homo sapiens), P35462; in the data active = max activation above about 30%; note: 0% is about no effect
#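 Agonist mode: compounds and dopamine controls were applied to plated cells for 90 min at 37 degrees C after an overnight attachment at 1500 cells/well. Luminescent read-out followed 30 - 60 minutes at room temperature with DiscoveRx detection reagent.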
# Starred values were filed as active, the others as inactive; ? = inconclusive; . = no result shown; [ ] = dose if it differs, or a comment. Unless noted, calls come from the whole dose curve; as a rule, active = well fitted curve in the direction sought with a large enough effect; inconclusive = small, poorly fitted or top-dose-only effect, or another doubt; inactive = no such curve, though single readings can be large; an effect the other way counts as inactive or inconclusive.
SMILES,ClpP mod,GLP1R cytotox,GLP1R ag,D3 antag,GLP-1R inv ag,DRD3 agonist
CC1(C)Cc2cccc(OCC(=O)N3CCN(c4cccc(C(F)(F)F)c4)CC3)c2O1,-0.4%,-6.4%,0.3%,2.1,10µM*,1.9
CCc1cccc(-n2nnc(S(=O)(=O)c3ccc(OC)cc3)c2C)c1,0.1%,-11.2%,3.7%,.,-25.4%,5.9
NC(=O)c1cc([N+](=O)[O-])ccc1NCc1cccc2ccccc12,0.4%,-17.2%,21.1%,9.7,6.9%,-13.5
COc1ccc(OC)c(NS(=O)(=O)c2ccc(-c3cc(C)no3)s2)c1,-1.6%,?,.,.,?,-6.7
COc1cccc(/C=N/Nc2nc(Nc3ccc([N+](=O)[O-])cc3)nc(N3CCCC3)n2)c1O,.,?,-2.4%,-119.4*,2.82µM*,-30.5
CN(C)c1nc(N/N=C/c2ccccc2O)nc(Nc2ccc(F)cc2)n1,.,?,13.5%,-84.8*,?,-35.6
CN(C)CCNc1ncnc2c1ncn2[C@H]1CN(CCc2ccccc2)C[C@@H](CO)O1,0.4%,-4.0%,0.4%,-12.8,2.7%,9.6
CCc1ccc(CNC(=O)c2cnc(N3CCCCC3)c3ccccc23)cc1,31.6µM*,-6.5%,.,.,?,23.5
Cc1ccc(SC(CC(=O)c2ccc(F)cc2)C(=O)O)cc1 (stereo not given),2.9%,-2.3%,2.4%,0.0,?,-1.4
COc1ccc(/C=N/NC(=O)c2ccccc2OC)cc1COc1ccc(C)cc1,25.1µM*,0.5%,-8.0%,10.5,13.5%,2.3
Cc1c(C)c2ccc(OCC(=O)Nc3ccccn3)c(C)c2oc1=O,3.9%,18.5%,-4.9%,12.4,10µM*,0.2
CC(=O)Nc1cccc(NC(=O)Cc2cccs2)c1,3.3%,2.2%,-2.9%,-16.7,4.7%,-2.5
Cc1ccc(Cn2c(C(=O)NCc3ccccc3Cl)cc3sccc32)cc1,-21.9%,10.5%,-6.5%,.,2.8%,-20.4
O=C(Cc1ccc(Cl)cc1)NCCS(=O)(=O)N1CCN(c2ccccc2F)CC1,-1.6%,-25.5%,8.6%,?,?,-21.0
CC(=O)OC[C@H]1O[C@@](COC(C)=O)(O[C@H]2O[C@H](COC(C)=O)[C@@H](OC(C)=O)[C@H](OC(C)=O)[C@H]2OC(C)=O)[C@@H](OC(C)=O)[C@@H]1OC(C)=O,.,.,17.3%,.,.,-5.4
Cc1[nH]c2c(C)cccc2c1CCNC(=O)c1ccc2c(c1[N+](=O)[O-])C(=O)c1ccccc1C2=O,0.1%,?,-11.7%,-56.2*,?,0.4
CN(CCCCOc1ccc(F)cc1)Cc1ccccc1,0.1%,2.7%,0.0%,-82.6*,?,-28.4
CCOc1ccc(C(=O)N/N=C/c2cc([N+](=O)[O-])cs2)cc1,-1.7%,0.9%,-5.1%,-7.9,-1.7%,1.0
Cc1cc(C)cc(C(=O)N2CCN(Cc3ccc4c(c3)OCO4)CC2)c1,-0.6%,0.3%,15.2%,-6.7,?,-5.8
O=C(CCN1CCC(c2ccccc2)C1)c1ccc2c(c1)OCCO2 (stereo not given),-18.8%,13.0%,26.5%,-66.2*,5.2%,-86.8
OC1(c2cccc(F)c2)CCN(Cc2ccncc2)CC1,-3.7%,-4.6%,-0.6%,-78.5*,3.7%,-6.9
CCN1CCOC(=O)C1CC(=O)Nc1ccc(C)c(Cl)c1 (stereo not given),1.5%,-3.6%,-1.8%,.,12.1%,-0.1
Cc1ccc(S(=O)(=O)N2CCN(CCNC(=O)C(=O)Nc3ccc(F)cc3)CC2)cc1,.,7.4%,2.4%,18.0,6.8%,31.7*
